# Results published in PubChem BioAssay.
# Records with an inconclusive call do not appear. Activity calls are given as the source filed them.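 How the source made its calls, unless noted: active means normalized viability below 100% at a tested concentration; inactive means the rest.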
# Columns and labels:
# [1] = growth inhibition of DIPG glioma cells, dose response, cell-based, SU-DIPG-XVII, MIPE5.0, CellTiter-Glo, qHTS (AID 1347060; cut-off not given, nearly all actives have AC50 up to about 26 µM;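 on AC50: cells exposed to compound for 48 hours before viability readout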); conditions: SU-DIPG-XVII viability, CellTiter-Glo ATP luminescence
# [2] = SU-DIPG-XXV glioma cell viability, MIPE5.0 library, qHTS (AID 1347068; cut-off not given, nearly all actives have IC50 up to about 30 µM;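 on IC50: cells exposed to compound for 48 hours before viability readout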)
# [3] = JHH-DIPG-1 glioma cell viability, MIPE5.0 library, CellTiter-Glo luminescence, qHTS (AID 1347067; cut-off not given, nearly all actives have AC50 up to about 26 µM;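 further: cells exposed to compound for 48 hours before readout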); conditions: JHH-DIPG-1 glioma viability, CellTiter-Glo ATP luminescence
# [4] = sensitizers of A549 cells to miR-34 induction, primary screen, imaging, A549 dox-inducible miR-34, nuclei and caspase counts (AID 1347080;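 active means compounds whose cell count with miR-34 switched on is under 0.7 times the count with it off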); conditions: A549 miR-34 inducible, Hoechst nuclei count, 48 h
# [5] = modifiers of HSF1 nuclear foci, imaging, Selleck Cancer Library (AID 1347162; in the data active means plate-normalised HSF1 focus index below about 0.46); conditions: human cells, at 10 µM; SSMD: measured here: HSF1 foci SSMD mean; cell count: measured here: cell number; plate-normalised HSF1 focus index: stronger effect = lower value
# [6] = survival rescue of mitochondrial mutant cells in low glucose, primary screen, MELAS cybrids, Rieske KO mouse fibroblasts, CellTiter-Glo (AID 1508586;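 active means mean z-score across replicates of 1.96 or higher in either the MELAS or the Rieske mutant cell line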;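 further: z relative to plate mean and SD of compound and empty wells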)
# [7] = ovarian cancer cell viability with rucaparib, profiling panel, oncology-focused library, rucaparib conditional (AID 1508598); conditions: patient-derived ovarian cancer cells, CellTiter-Glo viability, 144 h, stronger effect = lower value
structure (smiles),measurement,setting,value
C[C@@H](O)[C@@H](C)Oc1nc(Nc2ccc(S(=N)(=O)C3CC3)cc2)ncc1C(F)(F)F (stereo not given in full),AC50,[1],20.9 µM (active)
same,outcome,[2],inactive
COc1cccc(Nc2ncnn3ccc(CN4CC[C@@H](N)[C@H](O)C4)c23)c1,AC50,[1],14.8 µM (active)
same,outcome,[3],inactive
same,outcome,[2],inactive
CN1C(=O)N(c2cc(Cl)cc(Cl)c2)C(=O)[C@]12CN(Cc1cc(C(=O)O)cs1)C[C@H]2c1ccc(C#N)cc1,outcome,[1],inactive
same,outcome,[2],inactive
Cc1cccc(-c2nn3c(c2-c2ccnc4ccc(C(N)=O)cc24)CCC3)n1,outcome,[1],inactive
same,outcome,[3],inactive
same,fold change,"[4]; stronger effect = lower value, cell number ratio, induced over uninduced",0.932 (inactive)
same,fold change,[4]; measured here: relative caspase fold change +Dox/-Dox,0.899
same,cell count,"[4]; measured here: total cells with miR-34 induction, stronger effect = lower value",8480
same,cell count,[4]; measured here: total cells without miR-34 induction,9100
same,SSMD,[5],1.55
same,cell count,[5],6630
same,plate-normalised HSF1 focus index,[5],1.08 (inactive)
same,z-score,"[6]; MELAS cybrid survival, CellTiter-Glo 48 h, stronger effect = higher value",-0.309 (inactive)
same,z-score,"[6]; Rieske KO mouse fibroblast survival, CellTiter-Glo 72 h",1.2
same,viability,"[7]; at 0.000305 µM, OCI-C5x cells, with rucaparib 10 µM, 100% = cells with rucaparib alone",110% (inactive)
same,viability,"[7]; at 0.000305 µM, OCI-C5x cells, without rucaparib",130% (inactive)
same,viability,"[7]; at 0.000305 µM, OCI-P5x cells, with rucaparib 20 µM, 100% = cells with rucaparib alone",102% (inactive)
same,viability,"[7]; at 0.000305 µM, OCI-P5x cells, without rucaparib",110% (inactive)
same,viability,"[7]; at 0.00122 µM, OCI-C5x cells, with rucaparib 10 µM, 100% = cells with rucaparib alone",110% (inactive)
same,viability,"[7]; at 0.00122 µM, OCI-C5x cells, without rucaparib",133% (inactive)
same,viability,"[7]; at 0.00122 µM, OCI-P5x cells, with rucaparib 20 µM, 100% = cells with rucaparib alone",102% (inactive)
same,viability,"[7]; at 0.00122 µM, OCI-P5x cells, without rucaparib",108% (inactive)
same,viability,"[7]; at 0.00488 µM, OCI-C5x cells, with rucaparib 10 µM, 100% = cells with rucaparib alone",110% (inactive)
same,viability,"[7]; at 0.00488 µM, OCI-C5x cells, without rucaparib",128% (inactive)
same,viability,"[7]; at 0.00488 µM, OCI-P5x cells, with rucaparib 20 µM, 100% = cells with rucaparib alone",99.7% (active)
same,viability,"[7]; at 0.00488 µM, OCI-P5x cells, without rucaparib",112% (inactive)
same,viability,"[7]; at 0.0195 µM, OCI-C5x cells, with rucaparib 10 µM, 100% = cells with rucaparib alone",113% (inactive)
same,viability,"[7]; at 0.0195 µM, OCI-C5x cells, without rucaparib",136% (inactive)
same,viability,"[7]; at 0.0195 µM, OCI-P5x cells, with rucaparib 20 µM, 100% = cells with rucaparib alone",105% (inactive)
same,viability,"[7]; at 0.0195 µM, OCI-P5x cells, without rucaparib",110% (inactive)
same,viability,"[7]; at 0.0781 µM, OCI-C5x cells, with rucaparib 10 µM, 100% = cells with rucaparib alone",109% (inactive)
same,viability,"[7]; at 0.0781 µM, OCI-C5x cells, without rucaparib",127% (inactive)
same,viability,"[7]; at 0.0781 µM, OCI-P5x cells, with rucaparib 20 µM, 100% = cells with rucaparib alone",110% (inactive)
same,viability,"[7]; at 0.0781 µM, OCI-P5x cells, without rucaparib",116% (inactive)
same,viability,"[7]; at 0.313 µM, OCI-C5x cells, with rucaparib 10 µM, 100% = cells with rucaparib alone",114% (inactive)
same,viability,"[7]; at 0.313 µM, OCI-C5x cells, without rucaparib",137% (inactive)
same,viability,"[7]; at 0.313 µM, OCI-P5x cells, with rucaparib 20 µM, 100% = cells with rucaparib alone",113% (inactive)
same,viability,"[7]; at 0.313 µM, OCI-P5x cells, without rucaparib",114% (inactive)
same,viability,"[7]; at 1.25 µM, OCI-C5x cells, with rucaparib 10 µM, 100% = cells with rucaparib alone",111% (inactive)
same,viability,"[7]; at 1.25 µM, OCI-C5x cells, without rucaparib",135% (inactive)
same,viability,"[7]; at 1.25 µM, OCI-P5x cells, with rucaparib 20 µM, 100% = cells with rucaparib alone",112% (inactive)
same,viability,"[7]; at 1.25 µM, OCI-P5x cells, without rucaparib",118% (inactive)
same,viability,"[7]; at 5 µM, OCI-C5x cells, with rucaparib 10 µM, 100% = cells with rucaparib alone",131% (inactive)
same,viability,"[7]; at 5 µM, OCI-C5x cells, without rucaparib",157% (inactive)
same,viability,"[7]; at 5 µM, OCI-P5x cells, with rucaparib 20 µM, 100% = cells with rucaparib alone",127% (inactive)
same,viability,"[7]; at 5 µM, OCI-P5x cells, without rucaparib",125% (inactive)
O=C(/C=C/c1ccc(Cl)cc1)N1CCC2(CC1)CN(Cc1ccc(Cl)c(Cl)c1)C(=O)O2,AC50,[1],18.6 µM (active)
same,outcome,[2],inactive
COC(=O)C1=C(C)NC(c2ncc(F)cc2F)=N[C@@H]1c1ccc(F)cc1Cl,outcome,[1],inactive
same,outcome,[2],inactive
Cc1noc2c1-c1ccccc1C(c1ccc(Cl)cc1)=N[C@H]2CC(N)=O,outcome,[1],inactive
same,outcome,[2],inactive
CC[C@@]1(O)C(=O)OCc2c1cc1n(c2=O)Cc2c-1nc1ccccc1c2CCNC(C)C,AC50,[1],0.00742 µM (active)
same,outcome,[2],inactive
C=C1CCC[C@]2(C)C=C3OC(=O)C(C)=C3C[C@@H]12,outcome,[1],inactive
same,outcome,[3],inactive
same,outcome,[2],inactive
CCS(=O)(=O)N1CCC(C(C)n2c(C)c(C(=O)NCc3c(OC)cc(C)[nH]c3=O)c3ccccc32)CC1 (stereo not given),outcome,[1],inactive
same,outcome,[3],inactive
same,outcome,[2],inactive
NC(=O)C1=C(O)[C@@]2(O)C(=O)C3=C(O)c4c(O)cccc4C[C@H]3C[C@H]2CC1=O,AC50,[1],18.6 µM (active)
same,AC50,[3],14.8 µM (active)
same,outcome,[2],inactive
CC(C)(O)CNc1ncc(-c2ccnc(Nc3ccncc3)n2)c(CC2CC2)n1,AC50,[1],16.6 µM (active)
same,AC50,[3],16.6 µM (active)
same,IC50,[2],23.5 µM (active)
O=C(NO)C1(CS(=O)(=O)c2ccc(Oc3ccc(Cl)cc3)cc2)CCOCC1,outcome,[1],inactive
same,AC50,[3],3.72 µM (active)
same,outcome,[2],inactive
C[C@H]1C[C@@H](n2c(Nc3ccc(OC(F)(F)F)cc3)nc3cc(CCC(=O)O)ccc32)CC(C)(C)C1,AC50,[1],23.5 µM (active)
same,outcome,[2],inactive
COc1cc2c3c(n(CCCN4CCOCC4)c(=O)c2cc1OC)-c1cc2c(cc1C3=O)OCO2,AC50,[1],0.0417 µM (active)
same,AC50,[3],8.33 µM (active)
same,outcome,[2],inactive
N#Cc1cccnc1N1CCN(C(=O)c2cccc(Cc3n[nH]c(=O)c4ccccc34)c2)CC1,AC50,[1],0.059 µM (active)
same,outcome,[2],inactive
CSc1ccc(C(=O)/C=C/c2cc(C)c(OC(C)(C)C(=O)O)c(C)c2)cc1,outcome,[1],inactive
same,outcome,[2],inactive
NC(=O)c1cc(F)cc2c1C(=O)N(C1CCN(C3CCC(F)(F)CC3)CC1)C2,outcome,[1],inactive
same,outcome,[3],inactive
same,outcome,[2],inactive
